These results are taken from PubChem BioAssay AID2283302 (EPA ToxCast).

Each structure is given as a SMILES string. Inconclusive results are not listed. Calls of active or inactive are those of the source. How the source made its calls: active means hit-call score of the fitted dose curve at least 0.9, where 1 is the maximum; inconclusive means response in the unintended direction; inactive means score below 0.9.

rat Gamma-HydroxyButyrate Receptor (GHB), Tspan17 (gene 306771), sequence (Q4V8E0 whole entry, looked up): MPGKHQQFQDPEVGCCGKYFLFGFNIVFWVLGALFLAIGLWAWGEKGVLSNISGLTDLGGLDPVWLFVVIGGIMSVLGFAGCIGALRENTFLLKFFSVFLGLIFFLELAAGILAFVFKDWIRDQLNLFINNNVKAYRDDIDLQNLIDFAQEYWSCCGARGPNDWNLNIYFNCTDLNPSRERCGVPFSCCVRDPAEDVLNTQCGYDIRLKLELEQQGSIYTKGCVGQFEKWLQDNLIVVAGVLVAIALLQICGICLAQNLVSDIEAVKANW

This assay concerns the target rat Gamma-HydroxyButyrate Receptor (GHB), Tspan17 (gene 306771) (UniProt Q4V8E0). In words: NVS_GPCR_rGHB: NovaScreen (NVS) G Protein-Coupled Receptor Assay for rat Gamma-HydroxyButyrate Receptor (GHB). The method, then:
NVS_GPCR_rGHB is a biochemical, single-readout assay that uses extracted gene-proteins from Rat forebrain in a tissue-based cell-free assay. Measurements were taken 1 hour after chemical dosing in a 48-well plate.NVS_GPCR_rGHB is one of one assay component(s) measured or calculated from the NVS_GPCR_rGHB assay. It is designed to make measurements of radioligand binding, a form of binding reporter, as detected with scintillation counting signals by Filter-based radiodetection technology.Data from the assay component NVS_GPCR_rGHB was analyzed into 1 assay endpoint. This assay endpoint, NVS_GPCR_rGHB, was analyzed in the positive analysis fitting direction relative to DMSO as the negative control and baseline of activity. Using a type of binding reporter, loss-of-signal activity can be used to understand changes in the binding as they relate to the gene Tspan17. Furthermore, this assay endpoint can be referred to as a primary readout, because the performed assay has only produced 1 assay endpoint. To generalize the intended target to other relatable targets, this assay endpoint is annotated to the gpcr intended target family, where the subfamily is metabotropic glutamate receptor.
Binding assays used specific radioligands (tritiated, iodinated) with non-radioactive competitive displacement ligands in agonist or antagonist protocols (as indicated) and various reference compounds and inhibitors to titrate specific binding to receptors and transporters. Most enzyme assays (CYPs, kinases, phosphatases, proteases, HDACs) used recombinant protein and specific substrates (fluorescence mostly, some colorimetric and radioactive) and inhibitors, followed by a biochemical separation of substrate and product. All assays for the biochemical HTS were initially run in duplicate at a single concentration (10 uM for CYP450 assays and 25 uM for all others). Assay-chemical combinations meeting a pre-defined threshold (e.g., 30% inhibition and other criteria defined below) were then run in singleton concentration-response format with maximum concentration of 20 uM for CYPs and 50 uM for all others. Each assay was run with positive and negative controls, and concurrent controls on every plate. The follow-up (secondary) screen tested active chemical-pairs in concentration series, as well as a few additional assays not tested in the primary screen, some selected negative inactives, and several cases re-run in the concentration series for confirmatory purposes.
As for `CO[C@@H]1[C@H](OC(=O)NC(=O)CCl)CC[C@]2(CO2)[C@H]1[C@@]1(C)O[C@@H]1CC=C(C)C`, the compound was called inactive. Consider `N#CSCSC#N`, for which the concentration at half-maximal activity (AC50) was 19.5 µM (active). Regarding `CC(C1CC1)C(O)(Cn1cncn1)c1ccc(Cl)cc1` (centres undefined), the result was inactive. Still for that read-out and setting: with `COP(=S)(OC)Oc1nc(Cl)c(Cl)cc1Cl` the entry was “inactive”. On the same count and under the same terms, as for `CC(C)Oc1cccc(NC(=O)c2ccccc2C(F)(F)F)c1`, the entry is “inactive”. Take `Cc1cc(Cl)ccc1OCC(=O)O`: the concentration at half-maximal activity (AC50) is 25 µM (active). With `CCOC(=O)CC(SP(=S)(OC)OC)C(=O)OCC` (centres undefined), the call was inactive. Turning to `CCOP(=O)(OCC)Oc1nc(Cl)c(Cl)cc1Cl`, the outcome was inactive.

On to `Clc1nc(Cl)nc(Nc2ccccc2Cl)n1`, for which the AC50 is 18.6 µM (active).
